Assay [1] in a line: qHTS assay for small molecule antagonists of peroxisome proliferator-activated receptor delta signaling (AID 588535; active means well fitted inhibition curve with a large enough effect in the signal ratio, with a control signal flat, not every such curve was filed as active; the % refers to the signal ratio;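 on max response: cells co-treated with a PPAR-delta agonist as stimulator during compound exposure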). The conditions noted are these: HEK293T PPARd-UAS-bla, beta-lactamase FRET ratio, 18 h; 460 nm channel. The method in brief: (§1)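 Reporter: UAS-bla under PPAR-delta response element, HEK293T host. Medium: 2% charcoal/dextran FBS. Dosing: titration, 18 hrs, 37 C. Detection: CCF4, 2 hrs RT, 405 ex/460 and 530 em.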
Background: Quantitative high-throughput screening tests each substance at several concentrations.

Assay [2] addresses Peroxisome proliferator-activated receptor delta (Homo sapiens) (UniProt Q03181). The description is as above. The method in brief:
as §1

The target of assay [3] is Peroxisome proliferator-activated receptor gamma (Homo sapiens) (UniProt P37231). As to the kind of experiment: qHTS assay for small molecule agonists of peroxisome proliferator-activated receptor gamma signaling (AID 588536; active means well fitted curve in the direction sought with a large enough effect in the signal ratio, with a control signal flat, not every such curve was filed as active; the % refers to the signal ratio;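 further: 0% = DMSO basal wells and 100% = rosiglitazone at 2 µM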). The method, boiled down: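 HEK293 UAS-bla reporter line, 1% charcoal/dextran FBS; titration, 16 h, 37 C; CCF4 loading 2 h RT; fluorescence 460/530 nm. Normalized to rosiglitazone 2 uM = 100%, DMSO = 0%.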
Chain of Peroxisome proliferator-activated receptor gamma (Homo sapiens) (P37231 whole entry, looked up): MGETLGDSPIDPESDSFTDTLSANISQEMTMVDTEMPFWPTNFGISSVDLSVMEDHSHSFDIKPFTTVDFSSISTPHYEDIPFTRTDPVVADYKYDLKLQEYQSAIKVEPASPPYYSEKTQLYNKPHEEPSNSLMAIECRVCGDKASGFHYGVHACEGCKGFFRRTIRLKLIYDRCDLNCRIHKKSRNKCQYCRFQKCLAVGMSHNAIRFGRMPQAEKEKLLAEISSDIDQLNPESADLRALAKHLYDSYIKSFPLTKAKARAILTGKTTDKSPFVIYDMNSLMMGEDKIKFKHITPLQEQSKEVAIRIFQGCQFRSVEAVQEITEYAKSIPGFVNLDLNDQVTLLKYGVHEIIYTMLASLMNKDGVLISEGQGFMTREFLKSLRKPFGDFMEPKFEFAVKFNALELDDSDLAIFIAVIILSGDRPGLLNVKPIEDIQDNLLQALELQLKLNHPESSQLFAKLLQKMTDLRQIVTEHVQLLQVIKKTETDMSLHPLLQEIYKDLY

The target is the same in assay [4]. In words: qHTS assay for small molecule antagonists of peroxisome proliferator-activated receptor gamma signaling (AID 588537; active means well fitted inhibition curve with a large enough effect in the signal ratio, with a control signal flat, not every such curve was filed as active; the % refers to the signal ratio;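 further: reporter cells co-stimulated with 50 nM rosiglitazone agonist during compound treatment; % of control where 0% means no effect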). The method, boiled down:
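We seeded GeneBLAzer HEK293 reporter cells at 3000 per well, allowed 6-6.5 h attachment at 37 C, then co-treated with test compound titrations and 50 nM rosiglitazone overnight (16 h). Inhibition was quantified from 460/530 nm emission ratios.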

Assay [5] deals with Vitamin D3 receptor (Homo sapiens) (UniProt P11473). As to the kind of experiment: qHTS assay for small molecule antagonists of vitamin D receptor signaling (AID 588541).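 Further: receptor activated by calcitriol during compound treatment; series mostly up to about 77 µM; on the % scale 0 is the no-effect control and ±100 the full control effect.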 The method, boiled down:
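VDR-UAS-bla HEK293T cells (2000/well, 2% charcoal-stripped FBS) were treated with titrated compounds plus 1-alpha,25-dihydroxyvitamin D3 (50 nM or 3 nM final) for 16 h at 37 C. CCF4 beta-lactamase fluorescence was read; Hill fits gave IC50.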

Assay [6] has the same target. In words: qHTS assay for small molecule agonists of vitamin D receptor signaling (AID 588543).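 Further: 0% = DMSO basal and 100% = reference agonist control.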 The method in brief: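 Measured: β-lactamase reporter activity (CCF4, 405 nm excitation, 460/530 nm emission) in HEK293T VDR-UAS-bla cells after 16 h compound exposure at 37 °C. Normalization against 50 nM 1α,25-dihydroxyvitamin D3 and DMSO; Hill-fit EC50.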
Assay [7] is described as follows: qHTS assay for small molecule agonists of retinoid X receptor alpha signaling (AID 588544).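 On activation: 0% = DMSO basal wells and 100% = reference agonist.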 As to conditions: HEK293T RXRa-UAS-bla, beta-lactamase reporter, 18 h; 530 nm emission.
The target of assay [8] is Retinoic acid receptor RXR-alpha (Homo sapiens) (UniProt P19793). Described as above.
Chain of Retinoic acid receptor RXR-alpha (Homo sapiens) (P19793 whole entry, looked up): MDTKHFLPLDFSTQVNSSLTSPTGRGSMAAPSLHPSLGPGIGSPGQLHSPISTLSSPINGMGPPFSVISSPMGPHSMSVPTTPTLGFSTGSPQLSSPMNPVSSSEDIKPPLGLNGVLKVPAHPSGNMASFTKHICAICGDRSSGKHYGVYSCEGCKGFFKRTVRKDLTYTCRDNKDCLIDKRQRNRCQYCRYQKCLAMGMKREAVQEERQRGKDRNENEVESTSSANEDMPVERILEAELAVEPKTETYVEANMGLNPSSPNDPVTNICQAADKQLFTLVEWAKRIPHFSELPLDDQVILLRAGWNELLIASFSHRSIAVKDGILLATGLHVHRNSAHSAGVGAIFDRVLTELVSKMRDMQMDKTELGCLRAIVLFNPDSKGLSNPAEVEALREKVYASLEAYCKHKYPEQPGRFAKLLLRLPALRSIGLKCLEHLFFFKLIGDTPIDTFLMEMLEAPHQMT
Assay [9] has as its target Thyroid hormone receptor beta (Homo sapiens) (UniProt P10828). In words: qHTS assay for small molecule agonists of thyroid hormone receptor beta signaling (AID 588545).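 Further: 0% = DMSO only and 100% = 10 nM T3.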 The method, boiled down: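 Efficacy and EC50 values derive from Hill fits of qHTS titration data, normalized to 10 nM T3 and DMSO-only wells. HEK 293 reporter cells were stimulated for 18 hrs at 37 C, with beta-lactamase activity measured by CCF4 fluorescence.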

Assay [10] can be described thus: qHTS assay for small molecule antagonists of retinoid X receptor alpha signaling (AID 588546; active means well fitted inhibition curve with a large enough effect in the signal ratio, with a control signal flat, not every such curve was filed as active; the % refers to the signal ratio;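 further: cells stimulated with 9-cis-retinoic acid as agonist; on the % scale 0 is the no-effect control and ±100 the full control effect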). The conditions noted are these: HEK293T RXRa-UAS-bla, beta-lactamase ratio, antagonist mode; measured here: W530 green channel, cytotoxicity proxy. The method in brief: (§2)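 Beta-lactamase reporter inhibition, read as CCF4 fluorescence ratio (ex 405, em 460/530 nm) after 2 h at RT. HEK293T UAS-bla cells, 2500/well, were stimulated with 9-cis-RA at 500 or 100 nM final alongside test compound for 18 h at 37 C.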

Assay [11] deals with Retinoic acid receptor RXR-alpha (Homo sapiens) (UniProt P19793). The description is as above. The conditions noted are these: HEK293T RXRa-UAS-bla, beta-lactamase ratio, antagonist mode. The method, boiled down:
as §2

The target of assay [12] is Thyroid hormone receptor beta (Homo sapiens) (UniProt P10828). As to the kind of experiment: qHTS assay for small molecule antagonists of thyroid hormone receptor beta signaling (AID 588547; active means well fitted inhibition curve with a large enough effect in the signal ratio, with a control signal flat, not every such curve was filed as active; the % refers to the signal ratio;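 further: cells stimulated with 0.4 nM T3 agonist during compound exposure; series mostly up to about 77 µM; on the % scale 0 is the no-effect control and ±100 the full control effect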). As to conditions: TR-UAS-bla HEK293, beta-lactamase ratio, antagonist mode, 18 h. The method, boiled down: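 TR-UAS-bla GripTite HEK293 cells in 2% charcoal/dextran FBS medium were preincubated 4 h at 37 C, given compound (0.59 nM to 92 uM) plus 0.4 nM T3 (final) for 18 h, then CCF4 for 2 h at RT; Hill fit gave IC50.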
Chain of Thyroid hormone receptor beta (Homo sapiens) (P10828 whole entry, looked up): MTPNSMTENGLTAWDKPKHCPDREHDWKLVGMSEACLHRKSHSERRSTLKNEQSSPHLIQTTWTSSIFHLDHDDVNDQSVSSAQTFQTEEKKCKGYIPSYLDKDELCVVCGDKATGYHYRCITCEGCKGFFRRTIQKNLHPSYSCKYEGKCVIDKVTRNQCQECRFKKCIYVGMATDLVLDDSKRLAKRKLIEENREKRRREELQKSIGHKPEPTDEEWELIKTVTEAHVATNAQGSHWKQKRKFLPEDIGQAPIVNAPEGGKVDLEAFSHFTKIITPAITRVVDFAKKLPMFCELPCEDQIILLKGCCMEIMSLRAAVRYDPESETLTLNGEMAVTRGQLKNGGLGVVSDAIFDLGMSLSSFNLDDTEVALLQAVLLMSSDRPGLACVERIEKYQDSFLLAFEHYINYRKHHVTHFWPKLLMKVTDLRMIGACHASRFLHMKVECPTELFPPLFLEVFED

Assay [13] deals with Voltage-gated inwardly rectifying potassium channel KCNH2 (Homo sapiens) (UniProt Q12809). In words: qHTS Assay for Small Molecule Inhibitors of the Human hERG Channel Activity (AID 588834; active means well fitted inhibition curve with a large enough effect;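 further: top concentration of the series differs between compounds; on the % scale 0 is the no-effect control and ±100 the full control effect; lower thallium flux fluorescence means stronger hERG block; nearly all actives have a fitted effect of over 50% in size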). The method, boiled down: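 Blockade is seen as reduced FluxOR thallium-flux fluorescence in U2OS cells expressing hERG from a BacMam construct, in Opti-MEM with 2% FCS. Concentration-response data fitted to the Hill equation for AC50.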
Chain of Voltage-gated inwardly rectifying potassium channel KCNH2 (Homo sapiens) (Q12809 whole entry, looked up): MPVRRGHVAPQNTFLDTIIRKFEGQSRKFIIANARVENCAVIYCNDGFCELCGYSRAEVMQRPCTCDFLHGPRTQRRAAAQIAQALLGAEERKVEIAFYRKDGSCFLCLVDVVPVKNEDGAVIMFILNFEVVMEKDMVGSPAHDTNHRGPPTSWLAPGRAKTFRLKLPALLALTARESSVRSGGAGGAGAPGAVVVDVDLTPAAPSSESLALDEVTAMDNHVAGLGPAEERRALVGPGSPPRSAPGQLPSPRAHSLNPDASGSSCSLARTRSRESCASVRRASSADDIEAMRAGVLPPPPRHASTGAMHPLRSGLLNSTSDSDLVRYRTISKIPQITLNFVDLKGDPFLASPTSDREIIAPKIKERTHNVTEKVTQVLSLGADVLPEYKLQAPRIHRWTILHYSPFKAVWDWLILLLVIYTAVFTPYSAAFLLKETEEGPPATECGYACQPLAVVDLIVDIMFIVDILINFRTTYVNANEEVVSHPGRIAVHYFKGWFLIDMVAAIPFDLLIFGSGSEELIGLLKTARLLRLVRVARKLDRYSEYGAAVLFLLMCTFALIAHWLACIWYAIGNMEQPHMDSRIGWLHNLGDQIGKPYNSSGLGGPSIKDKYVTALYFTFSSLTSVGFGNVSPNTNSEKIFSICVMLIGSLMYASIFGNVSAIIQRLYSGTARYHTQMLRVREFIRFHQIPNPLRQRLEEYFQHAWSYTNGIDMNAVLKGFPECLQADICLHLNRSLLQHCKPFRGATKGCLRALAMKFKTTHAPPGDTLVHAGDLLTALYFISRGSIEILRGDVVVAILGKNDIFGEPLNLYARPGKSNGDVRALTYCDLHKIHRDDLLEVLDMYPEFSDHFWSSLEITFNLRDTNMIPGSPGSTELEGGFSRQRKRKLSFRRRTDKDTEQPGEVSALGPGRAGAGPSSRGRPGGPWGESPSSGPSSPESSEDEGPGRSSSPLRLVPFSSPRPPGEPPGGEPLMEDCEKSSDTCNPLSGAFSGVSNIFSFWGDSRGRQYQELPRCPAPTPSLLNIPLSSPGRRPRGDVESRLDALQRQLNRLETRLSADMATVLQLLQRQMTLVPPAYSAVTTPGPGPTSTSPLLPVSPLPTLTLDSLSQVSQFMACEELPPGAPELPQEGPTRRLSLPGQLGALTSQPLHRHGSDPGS

The nature of assay [14]: qHTS assay for small molecule activators of the p53 signaling pathway (AID 651743; active means well fitted activation curve with a large enough effect in the signal ratio, not every such curve was filed as active; the % refers to the signal ratio; further: series mostly up to about 92 µM; % of control where 0% means no effect). The conditions noted are these: HCT-116 p53RE-bla, beta-lactamase FRET ratio, 16 h; stronger effect = higher value. The method, boiled down: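 Cell-based beta-lactamase reporter (p53 response elements, HCT-116 background). After a 5-hour preincubation, cells received compound for 16 hours at 37 C; substrate development ran 2 hours at room temperature.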

Assay [15] can be described thus: qHTS assay for small molecule activators of the nuclear factor-kappa B (NF-kB) signaling pathway (AID 651749; active means well fitted activation curve with a large enough effect in the signal ratio; the % refers to the signal ratio; further: series mostly up to about 77 µM; % of control where 0% means no effect). As to conditions: NF-kB-bla ME-180 cells, beta-lactamase FRET ratio, 16 h; stronger effect = higher value. The method, boiled down: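 Screening used 2,000 ME-180 reporter cells per well exposed to pinned compound (23 nL) or DMSO; after 16 hr at 37C, beta-lactamase expression under NF-kB control was assessed through FRET.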

The target in assay [16] is Glucocorticoid receptor (Homo sapiens) (UniProt P04150). In words: qHTS assay for small molecule antagonists of glucocorticoid receptor signaling (AID 588533; active means well fitted inhibition curve with a large enough effect in the signal ratio, with a control signal flat, not every such curve was filed as active; the % refers to the signal ratio;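 further: cells stimulated with 2 nM dexamethasone as agonist; on the % scale 0 is the no-effect control and ±100 the full control effect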). The method in brief: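 Antagonist-mode qHTS: compound titrations added to GRE-bla HeLa cells, then dexamethasone 2 nM final; 18 h, 37 C. CCF4 FRET fluorescence normalized to dexamethasone and DMSO; IC50 from Hill fit.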
Chain of Glucocorticoid receptor (Homo sapiens) (P04150 whole entry, looked up): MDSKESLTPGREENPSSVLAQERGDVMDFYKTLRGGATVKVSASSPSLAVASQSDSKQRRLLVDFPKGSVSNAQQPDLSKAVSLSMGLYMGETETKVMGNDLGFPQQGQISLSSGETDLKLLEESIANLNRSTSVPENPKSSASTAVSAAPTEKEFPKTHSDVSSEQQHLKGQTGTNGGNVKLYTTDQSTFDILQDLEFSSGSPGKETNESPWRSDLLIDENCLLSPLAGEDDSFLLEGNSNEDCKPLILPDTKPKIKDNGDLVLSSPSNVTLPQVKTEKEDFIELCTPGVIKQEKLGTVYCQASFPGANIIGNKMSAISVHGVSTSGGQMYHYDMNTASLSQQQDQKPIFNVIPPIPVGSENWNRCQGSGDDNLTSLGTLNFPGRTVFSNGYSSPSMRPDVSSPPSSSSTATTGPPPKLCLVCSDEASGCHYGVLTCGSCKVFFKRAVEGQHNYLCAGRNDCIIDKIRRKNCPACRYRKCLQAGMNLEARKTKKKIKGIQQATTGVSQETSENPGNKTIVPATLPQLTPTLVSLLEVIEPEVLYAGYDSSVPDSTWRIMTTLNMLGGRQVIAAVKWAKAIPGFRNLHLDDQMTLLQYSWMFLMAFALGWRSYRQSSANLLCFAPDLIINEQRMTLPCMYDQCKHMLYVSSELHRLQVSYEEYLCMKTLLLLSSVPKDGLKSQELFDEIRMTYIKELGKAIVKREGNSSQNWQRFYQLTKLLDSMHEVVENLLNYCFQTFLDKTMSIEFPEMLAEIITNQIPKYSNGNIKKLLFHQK

The target is the same in assay [17]. In words: qHTS assay for small molecule agonists of glucocorticoid receptor signaling (AID 588532; active means well fitted curve in the direction sought with a large enough effect in the signal ratio, with a control signal flat; the % refers to the signal ratio;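 further: 100% = dexamethasone at 0.1 µM and 0% = DMSO only wells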). As to conditions: HeLa MMTV-bla, beta-lactamase ratio, agonist, 18 h; stronger effect = higher value; percent of dexamethasone control, DMSO zero. The method in brief:
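MMTV-bla HeLa, beta-lactamase reporter; medium with 1% charcoal/dextran-stripped FBS; cpds up to 92 uM, 18 h, 37 C; CCF4 readout 460/530 nm; Hill fit → EC50, efficacy vs 0.1 uM dexamethasone = 100%.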

A short description of assay [18]: qHTS assay for small molecule agonists of the antioxidant response element (ARE) signaling pathway (AID 651741; active means well fitted activation curve with a large enough effect in the signal ratio; the % refers to the signal ratio; further: % of control where 0% means no effect). The method in brief: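 Compounds in DMSO are pinned onto HepG2 ARE-bla cells (2,000/well) that were preincubated 5 h; plates stay 16 h at 37 C, then beta-lactamase activity is detected with LiveBLAzer B/G substrate by fluorescence.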

Several values for one entry are separate records, joined by “and”; a condition that tells them apart may be missing. Equal entries are not always repeated. Results filed as inconclusive are left out. Activity calls are given as the source filed them. Unless noted, the call rests on the fitted dose curve.

Chain of Peroxisome proliferator-activated receptor delta (Homo sapiens) (Q03181 whole entry, looked up): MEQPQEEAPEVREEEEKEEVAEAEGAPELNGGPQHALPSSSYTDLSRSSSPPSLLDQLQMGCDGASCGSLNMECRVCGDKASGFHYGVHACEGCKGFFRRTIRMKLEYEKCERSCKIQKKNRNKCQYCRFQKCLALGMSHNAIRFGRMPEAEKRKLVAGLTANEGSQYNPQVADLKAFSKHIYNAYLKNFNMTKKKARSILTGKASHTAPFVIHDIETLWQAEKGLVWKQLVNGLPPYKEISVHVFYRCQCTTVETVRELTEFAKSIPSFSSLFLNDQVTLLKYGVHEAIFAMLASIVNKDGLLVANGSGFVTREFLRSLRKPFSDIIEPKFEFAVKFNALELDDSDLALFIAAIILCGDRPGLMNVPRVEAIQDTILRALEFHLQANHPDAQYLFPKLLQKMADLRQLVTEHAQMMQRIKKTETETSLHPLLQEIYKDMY
Chain of Vitamin D3 receptor (Homo sapiens) (P11473 whole entry, looked up): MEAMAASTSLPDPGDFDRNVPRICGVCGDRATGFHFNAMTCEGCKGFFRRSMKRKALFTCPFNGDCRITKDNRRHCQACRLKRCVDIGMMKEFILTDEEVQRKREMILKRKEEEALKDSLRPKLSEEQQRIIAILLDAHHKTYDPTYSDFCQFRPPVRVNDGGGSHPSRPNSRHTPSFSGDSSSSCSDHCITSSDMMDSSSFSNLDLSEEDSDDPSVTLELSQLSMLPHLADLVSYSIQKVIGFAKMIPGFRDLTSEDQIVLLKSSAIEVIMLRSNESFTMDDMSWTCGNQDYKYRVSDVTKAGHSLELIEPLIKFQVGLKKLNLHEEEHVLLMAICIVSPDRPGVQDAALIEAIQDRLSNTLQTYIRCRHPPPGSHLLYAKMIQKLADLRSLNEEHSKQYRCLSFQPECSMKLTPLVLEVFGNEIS

Take `CCOc1cccc(N)c1`: the max response in assay [1] is -10.6%; in assay [7], -8.66%; in [10] it was 5.53%; in assay [11], -4.73% (inactive). Moreover, the Potency entry in assay [2] and in [13] was “inactive” each time. The compound was classed as inactive in [3], in [4], in [5], in [6], in [8] and in assay [9]. Also, the activity change % (negative = inhibition) in [12] is -0.0909% (inactive). Further, the activation in assay [14] was 0.42% (inactive); in [15], -0.866% (inactive).

Consider `S=C([S-])NCCNC(=S)[S-].[Zn+2]`, for which the compound was classed as inactive in assay [16], in assay [3], in assay [4], in assay [6] and in assay [9]. Further, the activity change % (negative = inhibition) in assay [12] is 6.23% (inactive) and -0.322% (inactive).

Consider `C[C@@H]1CC2(OC[C@]3(C)O[C@H]23)O[C@H]2C[C@@]3(C)[C@@H]4CC[C@H]5C(C)(C)C(O[C@@H]6OC[C@@H](O)[C@H](O)[C@H]6O)CC[C@@]56C[C@@]46CC[C@]3(C)[C@@H]12` (some centres undefined), for which the activation in [17] is -8.99% (inactive); in assay [14], -7.18% (inactive); in assay [15] it was -1.67% (inactive). In addition, the compound was called inactive in [9]. Also, the activity change % (negative = inhibition) in assay [12] was 4.18% (inactive). For the same compound, the Potency entry in [13] is “inactive”.

For the compound `Cc1ccccc1C(=O)O`, the activation was -5.56% (inactive) in assay [17] and -1.6% (inactive) in assay [15]. Also, the outcome in assay [3], in [5], in [6] and in [8] was inactive. Also, the values for the max response in [7], in assay [10] and in assay [11] were -19.5%, -2.02% and 37.3% (inactive), respectively. The activity change % (negative = inhibition) in assay [12] is -4.62% (inactive). The Potency entry in assay [13] and in assay [18] was “inactive” each time.

With `O=[N+]([O-])c1cccc(Cl)c1`, the max response in assay [1] is 4.21%; in [7] it was -8.32%; in [10], -3.93%; in assay [11] it was 7.77% (inactive). Also, the Potency result in [2], in [13] and in assay [18] was “inactive” each time. In addition, the compound was classed as inactive in [3], in assay [4], in assay [5], in assay [6], in assay [8] and in assay [9]. Also, the activity change % (negative = inhibition) in [12] is -12.9% (inactive). Also, the activation in assay [14] was -3.73% (inactive); in [15] it was 0.464% (inactive).

For the compound `CC(=O)c1ccc([N+](=O)[O-])cc1`, the call in [16], in assay [3], in [5] and in assay [8] was inactive. In addition, the max response in assay [1] is 10.4%; in assay [7], -7.91%; in assay [10], 4.7%; in assay [11], 1.74% (inactive). The Potency entry in assay [2] and in assay [13] was “inactive” each time. In addition, in assay [12], the activity change % (negative = inhibition) was -0.995% (inactive). The activation in assay [15] is 0.321% (inactive).

Take `O=C1CCC(=O)O1`: the outcome in assay [16], in assay [3], in assay [5], in assay [6], in assay [8] and in [9] was inactive. Also, the max response is 24.1% in [1], 8.02% in assay [7], -8.25% in assay [10] and -2.46% (inactive) in assay [11]. Also, the Potency entry in assay [2], in assay [13] and in assay [18] was “inactive” throughout. For the same compound, the activity change % (negative = inhibition) in [12] is -21.6% (inactive). For the same compound, in assay [14], the activation was 0.572% (inactive).

Take `C=CCCCC`: the result in [16], in assay [3], in assay [4], in assay [5], in assay [6] and in [8] was inactive. Also, in assay [9], the compound was called inactive. Moreover, the max response in assay [1] is 22.6%; in assay [7] it was -12.2%; in assay [10], -3.19%; in assay [11] it was -7.65% (inactive). For the same compound, the Potency result in assay [2] and in assay [18] was “inactive” each time. Further, the activity change % (negative = inhibition) in [12] is 9.97% (inactive). For the same compound, the values for the activation in assay [14] and in assay [15] were 0.701% (inactive) and 0.582% (inactive), respectively.

For the compound `Cc1cscn1`, the max response is -36.6% in assay [1], -3.55% in assay [7], -2.99% in [10] and 3.21% (inactive) in assay [11]. Further, the Potency entry in assay [2], in assay [13] and in assay [18] was “inactive” in each case. The result in assay [3], in assay [4], in assay [5], in assay [6], in assay [8] and in assay [9] was inactive. Moreover, the activity change % (negative = inhibition) in [12] is 9.8% (inactive). The values for the activation in assay [14] and in [15] were -1.86% (inactive) and -0.548% (inactive), respectively.

These data come from PubChem BioAssay (NCATS).
